Compounds with a hit are over-represented: about 4.1% of the library has one in this group of screens.
PfM18AAP inh: blocks P. falciparum M18 aspartyl aminopeptidase. recombinant PfM18AAP, H-Glu-NHMec fluorogenic cleavage. inhibition, % at 7.35 µM. actives 1.2% (n = 290,000);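 active means inhibition above the campaign mean inhibition over all tested compounds plus 3 SD, cut at about 28% in these data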;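 further: 0% = plate median of test compound wells and 100% = 2 mM ZnCl2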
PolyA inh: yeast polyadenylation inhibition; S. cerevisiae SKY197-pL101 polyadenylation reporter, beta-gal luminescence; efflux-impaired pdr1/pdr3 knockout yeast; score 100 = 6 SD above DMSO; activity score, % at 12 µM; actives 0.02% (n = 300,000);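 active means lowest replicate activity score at least 50, where 100 means six control SD above control mean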;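 further: yeast exposed to compound for 9 h at 30 °C; higher score means more reporter readthrough which indicates perturbed polyadenylation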
IDE cell inh: cellular human IDE inhibition. inhibition, % at 5.59 µM. HEK cells, FAbetaB cleavage, fluorescence polarization. AID 434962. actives 0.41% (n = 320,000);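 active means percent inhibition above the average of all tested compounds plus 3 SD, set per screening campaign, cut at about 16% in these data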;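 further: IDE supplied by intact live HEK cells; FP after avidin binding of uncleaved biotin substrate so inhibition keeps polarization high; 0% = DMSO wells and 100% = 60 µM reference IDE inhibitor Ii1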
CaV13 ICDI inh: Disruptors of the CACNA1D IQ motif to Ca2+-dependent inactivation inhibitor domain association, primary screening, Förster resonance energy transfer in intact living … | HEK cells, CFP/YFP FRET ICDI-IQ, plate reader, 10 min; percent FRET-ratio fall versus neutral wells | inhibition, % at 12.3 µM | actives 0.098% (n = 340,000) | AID 743397;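 active means mean replicate inhibition of at least 30% and at least 1% of replicates passing that level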;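 further: 0% = median of the neutral control wells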
ALR H2O2 inh: blocks human ALR sulfhydryl oxidase activity; P55789; purified ALR, DTT oxidation, H2O2 HRP-luminol luminescence; inhibition, % (test concentration not listed); actives 3.8% (n = 290,000); AID 485317;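 active means mean replicate inhibition above about 79%, with every replicate also reaching it, limit read from the data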
Target sequence (P55789 whole entry, looked up): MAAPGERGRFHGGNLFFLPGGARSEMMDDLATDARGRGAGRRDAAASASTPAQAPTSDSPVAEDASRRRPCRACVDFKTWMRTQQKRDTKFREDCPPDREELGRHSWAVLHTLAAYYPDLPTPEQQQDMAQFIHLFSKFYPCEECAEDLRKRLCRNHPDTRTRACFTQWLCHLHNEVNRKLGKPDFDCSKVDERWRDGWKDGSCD
IDE cell activ: boosts human insulin-degrading enzyme activity in HEK cells; P14735; FAbeta-B cleavage, fluorescence polarization; 0% vehicle, 100% cell-free pure enzyme wells; actives 0.073% (n = 340,000); AID 493087; activation, % at 5.96 µM;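 active means activation above the mean of all tested compounds plus 3 SD, set per screening campaign, cut at about 17% in these data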
The depositor's hits bear a star; ? = inconclusive; · = no result shown; + = active, no number.

SMILES | PfM18AAP inh | PolyA inh | IDE cell inh | CaV13 ICDI inh | ALR H2O2 inh | IDE cell activ
O=C(CCCn1c(=S)[nH]c2ccccc2c1=O)NC1CCCCC1 | 3 | 3 | -8 | -6 | 79* | 5
COc1cc(C)c(C(=O)Oc2cc(C)c(C(=O)O)c(O)c2C)c(OC)c1C | 4 | 0 | 0 | · | 89* | 1
CSc1ccc(/C=N/n2c(Cc3ccc(Br)cc3)n[nH]c2=S)cc1 | 12 | -12 | 4 | -3 | -17 | -1
COc1cc(C(=O)Nc2ccc(S(=O)(=O)N(C)c3ccccc3)cc2)cc(OC)c1OC | -10 | 4 | 6 | -3 | -6 | 1
CCCc1nc2ccccc2c(=O)n1/N=C/c1ccc(O)cc1O | 23 | 13 | 1 | · | 4 | 0
Cc1ccc(NC(=O)CSC2=Nc3ccccc3C3CC=NN23)c(C)c1 (centres undefined) | 19 | -32 | -1 | -5 | 7 | 2
COCCN1CCN(C(=O)c2ccc3c(c2)S(=O)(=O)c2ccccc2C3=O)CC1 | · | 7 | -3 | -5 | 0 | ·
Cc1cccc(NC(=S)NN2CCOCC2)c1C | 7 | -2 | -1 | -1 | 3 | 4
CC(=O)OCC1(C)CN(c2ccccc2)N(C(=O)c2ccc(C(C)(C)C)cc2)C1=O (centres undefined) | -14 | 0 | · | -2 | · | -5
Oc1c(Br)cc(Br)cc1CNc1ccccn1 | 1 | -15 | 3 | -7 | 98* | 6
CCN=c1scc(C)n1/N=C/c1cc(Br)c(O)c(OC)c1 | 35* | -2 | -4 | -7 | 87* | 1
O=C(c1ccc2c(c1)C(=O)N(Cc1ccco1)C2=O)N1CCOCC1 | 0 | -3 | -2 | -7 | -10 | -6
Cn1c(CN2CCOCC2)nnc1SCC(=O)Nc1ccc2c(c1)OCCO2 | -7 | -3 | 4 | -8 | -21 | -19
COc1ccc(C2=NN(C(=O)COC(=O)c3ccc(S(C)(=O)=O)c([N+](=O)[O-])c3)C(c3ccco3)C2)cc1 (centres undefined) | · | · | 1 | -7 | 0 | 5
CCOc1ccc2nc(N3CCCCCC3)sc2c1 | -1 | -5 | 7 | -7 | 90* | 3
CC(=O)Nc1ccc(C(C#N)=Cc2ccc(N(C)CCC#N)cc2)cc1 | · | · | · | -21 | · | ·
Cc1ccc2[nH]c(C)c(CCNC(=O)c3c(N)no[n+]3[O-])c2c1 | 3 | 0 | -8 | 4 | 99* | -3
CCN(Cc1ccc(OC)c(F)c1)C(=O)CCl | -6 | 0 | -3 | -2 | 97* | 3
Oc1ccccc1C(=S)N1CCN(C(=S)c2ccccc2O)CC1 | 29* | -12 | 4 | -3 | 0 | -3
COC1=C/C(=C/c2c(O)c(C#N)c3ccccn23)C=CC1=O | 11 | 18 | 5 | -25 | 91* | -10
COc1ccc(-c2cn[nH]c2C)cc1 | -10 | 11 | 4 | -11 | -23 | 4
Cc1cc(-c2nsc(=O)o2)c(S(C)(=O)=O)s1 | 12 | -2 | 5 | -8 | 99* | 2
O=C(CSc1nc2ccccc2s1)N1CCOCC1 | 9 | 7 | 7 | -7 | 97* | 4
C[C@@H]1O[C@@H](O[C@H]2[C@H](O)[C@@H](O)[C@H](Oc3c(-c4ccc(O)cc4)oc4cc(O)cc(O)c4c3=O)O[C@@H]2CO)[C@H](O)[C@H](O)[C@H]1O | · | · | -2 | -5 | 13 | 0
Cc1cc(C(C)(C)C)nc2[nH]n(-c3ccccc3)c(=O)c12 | 6 | 6 | -1 | -5 | 96* | 1
SMILES | PfM18AAP inh | PolyA inh | IDE cell inh | CaV13 ICDI inh | ALR H2O2 inh | IDE cell activ
CCOC(=O)c1ccc(NC(=O)CC2C(=O)OCCN2CC)cc1 (centres undefined) | 3 | -55 | 3 | -5 | 1 | -4
Cc1nn(Cc2ccccc2)c(N)c1-c1ccccc1 | -6 | · | 0 | -3 | 97* | 5
Cc1occc1C(=O)NC(C)C(C)(C)C (centres undefined) | -2 | 20 | -4 | -8 | 98* | 5
O=C(CN1CCCC1)Nc1c(C(=O)C2CC2)oc2ccccc12 | -16 | -3 | -1 | -4 | 2 | 4
O=C(NC1CCCC1)c1ccc(CSc2nc3ccncc3n2Cc2ccc(F)cc2)cc1 | -11 | -6 | -2 | -5 | 99* | 1
CSc1nc2c(=O)[nH]cnc2s1 | · | · | · | -11 | · | ·
CN1C(=S)SC(N(O)C=C2C=CC(=O)C=C2)C1(C)C (centres undefined) | -7 | 8 | 0 | -4 | · | 1
CCOc1ccc(NS(=O)(=O)c2cccc(C(=O)N(C)Cc3ccco3)c2)cc1 | · | · | -3 | -7 | -4 | 3
CC(=O)C(=Nc1ccccc1Cl)NNc1ccc(Cl)cc1 | -64 | -4 | -1 | -3 | 95* | -5
O=C1Nc2c(Br)cccc2C1=O | · | · | 0 | -5 | -10 | -7
Cc1c(O)ccc(-c2n[nH]c(C(=O)O)c2-c2nc3ccccc3s2)c1O | 30* | 11 | 5 | 10 | 17 | 4
CCC[n+]1c(C)sc2c(OC)ccc(OC)c21 | 28* | 14 | 11 | -5 | 26 | -13
O=C(NC1CCCCC1)C(c1ccccn1)N(C(=O)c1csnn1)c1ccccc1 (centres undefined) | -1 | -16 | 1 | -2 | 2 | 3
CC(C)n1c(=S)[nH]c2scc(-c3cccs3)c2c1=O | 7 | 9 | 3 | 0 | 90* | 0
CCNC(=O)C1(C)CCCN(Cc2cccc3c2OCCO3)C1 (centres undefined) | · | · | · | -6 | · | ·
CCN(CC)c1ccc(/C=N/NC(=O)c2ccc(Br)o2)cc1 | 2 | ? | 2 | -2 | 12 | -5
CCc1ccc(NC(=O)c2ccc3nc(N)sc3c2)cc1 | 1 | 6 | -1 | -1 | 91* | -5
Nc1cc(=O)nc(SCC(=O)Nc2cccc3ccccc23)n1CCc1ccccc1 | -2 | -3 | 4 | -4 | 98* | 4
CCN(CCO)c1ccc(NC(=S)Nc2cccc(S(=O)(=O)N(C)C)c2)cc1 | 10 | -19 | -4 | -5 | 99* | 5
Nc1c(/C=C2\C=Nc3ccccc32)c(=O)nc2sc(CC(=O)N3CCOCC3)nn12 | 9 | -11 | 3 | -2 | · | 5
